# NPC1 promoter act: qHTS Assay for NPC1 Promoter Activators; Huh7 NPC1 promoter luciferase reporter, 24 h; Potency, µM (highest dose often 9.22 µM), inactives show at the highest dose activation, usual class: activators; hit rate 2.4% among 320,000; AID 485313, 2010; also: % of control where 0% means no effect; nearly all actives have a fitted effect of over 60% in size
#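 Luminescence read-out of NPC1 promoter-driven luciferase in stably transfected Huh7 cells; compounds delivered in DMSO and left 24 h at 37C, 5% CO2, qHTS titration format.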
# Rab9 promoter act: qHTS Assay for Rab9 Promoter Activators | Huh7 Rab9 promoter-luciferase reporter, luminescence, 24 h | Potency, µM (titrated, usually from 9.22 µM), for the others: at the top dose activation, negative = inhibition, most hits filed as activators | hit rate 2.8% among 320,000 | AID 485297, 2010; also: % of control where 0% means no effect; nearly all actives have a fitted effect of over 60% in size
#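 Steps: seed 1500 Huh7 Rab9-luc cells per well, rest 2 h at 37 °C; add compound in DMSO; incubate 24 h; add luciferase reagent, 10 min ambient; read luminescence.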
# SMN2 splice up: qHTS Assay for Enhancers of SMN2 Splice Variant Expression. HEK293 SMN2-luciferase splicing reporter, luminescence, 30-36 h. Potency, µM (titrated, usually from 46.1 µM), for inactives: at the top dose activity change, positive = activation, most hits filed as activators. hit rate 2.8% among 210,000; also: % of control where 0% means no effect; nearly all actives have a fitted effect of over 55% in size
#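 HEK293 cells carry an SMN2 […]–luciferase reporter in which exon 7 inclusion puts luciferase in frame. Cells were plated 10-12 h before compound addition, then incubated 30-36 h at 37C. ONE-Glo luminescence was read; sodium butyrate at 4.5 mM final served as control.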
# Luc counter: Counterscreen for Luciferase (Kinase-Glo TM) Inhibition; Luciferin 4-monooxygenase (Photuris pensylvanica), Q27757; Kinase-Glo luciferase, ATP luminescence, 8 min; Potency, µM (series often up to 38.3 µM), for the others: top-dose activity change, negative = inhibition, actives largely listed as inhibitors; hit rate 0.28% among 200,000; also: % is scaled to controls: 0 for no effect and ±100 for the full control effect; nearly all actives have a fitted effect of over 60% in size
#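 Recombinant Kinase-Glo luciferase, 10 uM ATP (linear range), luciferin; imidazole pH 7.2 / KCl / MgCl2 / Tween / BSA buffer; 8 min RT; luminescence.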
# FLuc counter: qHTS profiling assay for firefly luciferase inhibitor/activator using purifed enzyme and Km concentrations of substrates (counterscreen for miR-21 project). Luciferin 4-monooxygenase (Photinus pyralis), P08659. AID 588342, 2011. hit rate 6.9% among 360,000. Potency, µM (highest dose often 57.5 µM), for inactives: at the top dose activity change, negative = inhibition, usual class: inhibitors. purified FLuc, Km substrates, luminescence inhibition;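 also: plate controls were vehicle for no effect and reference inhibitor for full effect; nearly all actives have a fitted effect of over 55% in size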
# Target sequence (P08659 whole entry, looked up): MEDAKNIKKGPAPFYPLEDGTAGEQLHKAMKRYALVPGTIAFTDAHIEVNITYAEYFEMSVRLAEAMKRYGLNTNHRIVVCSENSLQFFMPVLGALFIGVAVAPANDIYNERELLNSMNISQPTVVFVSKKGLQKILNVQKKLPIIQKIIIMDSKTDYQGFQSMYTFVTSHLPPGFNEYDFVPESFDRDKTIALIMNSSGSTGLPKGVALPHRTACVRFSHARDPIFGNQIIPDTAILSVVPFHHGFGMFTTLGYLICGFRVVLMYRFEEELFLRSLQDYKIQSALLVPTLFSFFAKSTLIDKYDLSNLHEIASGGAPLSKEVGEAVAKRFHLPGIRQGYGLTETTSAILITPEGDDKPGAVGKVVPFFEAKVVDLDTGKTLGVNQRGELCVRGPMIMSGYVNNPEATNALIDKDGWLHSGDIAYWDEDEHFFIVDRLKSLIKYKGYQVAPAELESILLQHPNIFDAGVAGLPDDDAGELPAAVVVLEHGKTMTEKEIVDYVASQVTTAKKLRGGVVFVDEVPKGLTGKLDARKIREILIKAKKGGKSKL
#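 Purified P. pyralis luciferase, 10 nM final, with Km-level 10 uM D-luciferin and 10 uM ATP in 50 mM Tris acetate pH 7.5, 10 mM Mg acetate, 0.01% Tween-20, 0.05% BSA; 6-point qHTS titration about 60 µM downward; luminescence read.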
# * hit, by the source's call; ? = inconclusive; . = not tested or not shown; [ ] = another dose, or the depositor's remark. This is a sample that favours compounds with a hit; in the whole collection about 7.3% have one here. Calls follow the shape of the dose curve; as a rule, active = well fitted curve in the direction sought with a large enough effect; inconclusive = small, poorly fitted or top-dose-only effect, or another doubt; inactive = no such curve, though single readings can be large; an effect the other way counts as inactive or inconclusive. Potency is read from the fitted curve at half-maximal effect.
SMILES,NPC1 promoter act,Rab9 promoter act,SMN2 splice up,Luc counter,FLuc counter
CCOC(=O)C1=C(C)N(c2ccccc2)C(=O)/C1=C\c1ccc(O)c(OC)c1,-4%,1%,.,.,?
CCCn1c2ccccc2c2nc3ccccc3nc21,-2%,2%,1%,2%,2%[2.3 µM]
CCOc1ccc(-c2cc(C(=O)N3CCN(C)CC3)c3ccccc3n2)cc1,2.8µM*,2.5µM*,11µM*,?,0.6µM*
O=C(CN1C(=O)S/C(=C/C=C/c2ccccc2)C1=O)Nc1ccc(C(=O)O)cc1,-5%,-7%,11%,-1%,4.8µM*
CCOC(=O)CC(=O)COc1nc2cc3c(nc2o1)CCCC3,-3%,18%,.,.,13µM*
Oc1ccc(-c2cccc(-c3ccc(O)cc3)n2)cc1,-3%,27%,?,0%,17µM*
C/C(=N\NC(=O)c1ccc(Cl)cc1)c1ccccn1,?,-20%,.,.,7.6µM*
COc1ccc(S(=O)(=O)NCCc2cn3ccsc3n2)cc1,.,.,.,.,-7%
c1ccc(OCCCn2nnc(-c3cccnc3)n2)cc1,-6%,1%,-11%,4%,-3%
C=CCn1c(C)cc(C(=O)COC(=O)[C@@H](NC(=O)c2ccccc2Cl)C(C)C)c1C,?,?,-2%,?,0.15µM*
O=C(NCc1ccco1)c1c2c(nc3ccccc13)CCC2,-4%,-5%,-12%,-4%,-18%
COc1ccc(Nc2cnn(-c3nc4ccccc4s3)c(=O)c2Cl)cc1,?,?,10µM*,?,11µM*
Fc1ccc([C@H]2CCNC[C@H]2COc2ccc3c(c2)OCO3)cc1,.,.,.,2%,.
CCc1cccc(NC(=O)C(CC(C)C)NS(=O)(=O)c2ccc3c(c2)oc(=O)n3C)c1 (stereo not given),.,.,-1%,.,-3%
CCOC(=O)C1(Cc2ccccc2Cl)CCN(C(=O)CN2CCOC2=O)CC1,?,3.5µM*,.,0%,11µM*
CC1=C(C(=O)Nc2ccc(C)cc2C)C(c2ccc(C(C)C)cc2)n2nc(C(F)(F)F)nc2N1 (stereo not given),.,.,-7%,.,-4%
CCN1C(=O)c2ccc(C(=O)Nc3ncc(C)s3)cc2C1=O,18%,?,13%,-14%,1.7µM*
CC(=O)c1c(O)c2ccccc2n(C)c1=O,-4%,-3%,.,0%,1%
Fc1cccc(/C=N/Nc2nncc3ccccc23)c1,0.32µM*,?,.,.,0.6µM*
CCOC(=O)Cc1c(C)nc2c(-c3ccccc3)c(C)nn2c1C,-2%,0%,-11%,-1%,21µM*
Cc1ncc(CO)c(/C=N/N=C/c2ccccc2O)c1O,1%,-3%,23%,-3%,2.4µM*
Nc1ccccc1NC(=O)NC(=O)c1ccccc1,?,2.2µM*,.,.,11µM*
NC(N)=N/N=C\c1ccc(O)c(C(=O)O)c1,.,.,3%[9.22 µM],-3%[7.66 µM],.
O=C(O)c1ccccc1NS(=O)(=O)c1ccc2ccccc2c1,1%,8%,.,.,15µM*
COc1ccc(OCC(=O)Nc2cccc(NC(=O)COc3ccc(OC)cc3)n2)cc1,2.5µM*,?,-11%,-13%,2.1µM*
SMILES,NPC1 promoter act,Rab9 promoter act,SMN2 splice up,Luc counter,FLuc counter
CCCCOC(=O)c1ccc(NC(=O)c2cc(Cl)c(Cl)cc2C(=O)O)cc1,0%,-7%,.,4%,21µM*
O=C(N/N=C/c1ccccc1O)c1ccncc1,-32%,-36%,.,.,?
CCOC(=O)c1ccc2[nH]c3c(c2c1)CCCC3,2.8µM*,?,.,.,11µM*
O=C(O)CCSc1ncnc2sc(-c3ccccc3)cc12,-23%,-27%,.,.,21µM*
CC1CCCCN1c1nnc(NC(=O)Nc2ccccc2F)s1 (stereo not given),.,.,.,.,1%
COc1ccc(C(=O)/C=C/c2cccs2)c(OC(=O)c2cccc([N+](=O)[O-])c2)c1,27%,?,?,0%,4.8µM*
COc1ccc(Nc2ncnc3sccc23)cc1,?,?,.,.,24µM*

# Assay outcomes from PubChem BioAssay.
